The list is not random: actives were taken first. Their share in the collection is about 3%.
pPAFAH FP inh: pPAFAH (human) enzyme inhibition | Q13093 | recombinant pPAFAH, FP-rhodamine probe fluorescence polarization | inhibition, % at 3.39 µM | hit rate 1.5% among 330,000 | AID 463082;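 active means inhibition above the mean inhibition across the screen plus 3 SD, cut at about 25% in these data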;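 further: inhibitors block binding of the rhodamine activity-based probe so polarization drops; 0% = enzyme with DMSO and 100% = wells lacking pPAFAH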
Target sequence (Q13093 whole entry, looked up): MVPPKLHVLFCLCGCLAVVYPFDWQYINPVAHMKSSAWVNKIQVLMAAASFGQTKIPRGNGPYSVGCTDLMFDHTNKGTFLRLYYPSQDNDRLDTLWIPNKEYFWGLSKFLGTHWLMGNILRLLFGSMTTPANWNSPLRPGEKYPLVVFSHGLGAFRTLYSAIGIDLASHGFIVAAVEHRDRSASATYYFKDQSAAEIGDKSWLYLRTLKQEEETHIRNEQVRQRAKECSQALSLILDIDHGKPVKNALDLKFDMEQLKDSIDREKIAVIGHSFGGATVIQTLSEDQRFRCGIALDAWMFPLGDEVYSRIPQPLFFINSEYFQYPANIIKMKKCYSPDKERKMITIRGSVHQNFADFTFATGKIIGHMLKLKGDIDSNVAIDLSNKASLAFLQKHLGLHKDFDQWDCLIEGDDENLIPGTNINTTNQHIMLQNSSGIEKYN
PAFAH1B2 FP inh: PAFAH1B2 (human) inhibition. P68402. recombinant PAFAH1B2, FP-rhodamine activity probe, fluorescence polarization. inhibition, % at 3.39 µM. hit rate 1.2% among 340,000;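 active means inhibition above the mean of all tested compounds plus 3 SD, cut at about 24% in these data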;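 further: 0% = enzyme with DMSO and 100% = wells lacking PAFAH1B2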
Target sequence (P68402 whole entry, looked up): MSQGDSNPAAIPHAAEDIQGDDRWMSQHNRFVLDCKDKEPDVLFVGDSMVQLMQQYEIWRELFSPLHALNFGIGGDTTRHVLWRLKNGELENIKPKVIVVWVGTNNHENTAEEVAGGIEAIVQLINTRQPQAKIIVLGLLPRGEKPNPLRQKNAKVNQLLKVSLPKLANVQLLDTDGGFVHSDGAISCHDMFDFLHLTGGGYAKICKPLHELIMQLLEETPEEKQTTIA
PAFAH1B3 FP inh: PAFAH1B3 (human) inhibition; inhibition, % at 3.39 µM; AID 492972; hit rate 0.28% among 340,000; Q15102; recombinant PAFAH1B3, FP-rhodamine probe, fluorescence polarization;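 active means inhibition above the screen-wide average of all tested compounds plus 3 SD, cut at about 25% in these data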;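 further: 0% = enzyme with DMSO only and 100% = wells lacking PAFAH1B3 protein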
CTSL1 counter: counter-screen for PFM18AAP inhibitors: inhibitors of F. hepatica cathepsin L1 | inhibition, % at 5.96 µM | hit rate 0.49% among 300,000 | recombinant F. hepatica cathepsin L1, Z-Leu-Arg-MCA fluorescence;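 active means inhibition above the mean of all tested compounds plus 3 SD, set per screening campaign, cut at about 17% in these data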;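 further: 0% = plate median of test compound wells and 100% = 1 µM Z-Phe-Ala-diazomethylketone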
PAFAH2 inh: inhibitors of human PAFAH2. hit rate 0.99% among 340,000. Q99487. inhibition, % at 3.39 µM. recombinant PAFAH2, FP-rhodamine activity probe, fluorescence polarization;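 active means inhibition above the mean over all tested compounds plus 3 SD, cut at about 30% in these data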;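 further: inhibitors block probe labeling of enzyme so polarization drops; 0% = enzyme with DMSO and 100% = wells lacking PAFAH2 protein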
PP5 inh: blocks human protein phosphatase 5 activity | purified PP5c, OMFP substrate fluorescence | inhibition, % at 6.7 µM | P53041 | AID 1987 | hit rate 0.18% among 320,000;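 active means inhibition above the campaign's mean inhibition across all tested compounds plus 3 SD, cut at about 9.5% in these data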;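 further: 0% = DMSO only and 100% = 100 µM cantharidin control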
PAFAH2 FP conf: PAFAH2 (human) inhibition, confirmed. AID 493030. recombinant PAFAH2, FP-rhodamine activity probe, fluorescence polarization. shares compounds with PAFAH2 inh. hit rate 65% among 2,300. inhibition, % at 3.39 µM;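 active means mean inhibition over three repeats above a set limit taken from the earlier primary screen, cut at about 30% in these data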;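 further: inhibitor blocks binding of rhodamine activity probe so polarization falls; 0% = enzyme with DMSO and 100% = wells lacking PAFAH2 protein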
* = called active by the depositor.

O=C(COC(=O)c1ccccn1)Nc1cccc(Cl)c1 was read as pPAFAH FP inh -1, PAFAH1B2 FP inh -2, PAFAH1B3 FP inh 4, CTSL1 counter -6, PAFAH2 inh -2 and PP5 inh -1.
For O=C(Nc1ccc2c(c1)OCO2)c1cc(-c2ccncc2)nc2ccccc12 the results were pPAFAH FP inh 1, PAFAH1B2 FP inh 3, PAFAH1B3 FP inh 8, CTSL1 counter 1, PAFAH2 inh -2 and PP5 inh 1.
For Cn1nnnc1SCC(=O)Nc1cc(S(=O)(=O)N2CCCCC2)ccc1Cl the results were pPAFAH FP inh 3, PAFAH1B2 FP inh 7, PAFAH1B3 FP inh 1 and PAFAH2 inh -1.
Screening O=C(COC(=O)c1ccc2c(c1)OCCO2)Nc1ccc(F)cc1F returned pPAFAH FP inh 14, PAFAH1B2 FP inh 6, PAFAH1B3 FP inh 6, PAFAH2 inh 77* and PAFAH2 FP conf 62*.
Screening O=C(COC(=O)/C=C/c1ccc(F)cc1)NC1CC1 returned pPAFAH FP inh 2, PAFAH1B2 FP inh -1, PAFAH1B3 FP inh 1, PAFAH2 inh 49* and PAFAH2 FP conf 37*.
For COC(=O)C1=C(C)N2C(=O)CSC2=NC1c1ccc2c(c1)OCO2 (configuration not stated) the results were pPAFAH FP inh -4, CTSL1 counter -1 and PP5 inh 1.
For O=[N+]([O-])c1ccccc1S(=O)(=O)Nc1ccn(Cc2c(F)cccc2Cl)n1 the results were pPAFAH FP inh 1, PAFAH1B2 FP inh 13, PAFAH1B3 FP inh -1, CTSL1 counter 1, PAFAH2 inh 9 and PP5 inh 0.
`O=C(COC(=O)c1ccc(O)cc1)Nc1ccccc1[N+](=O)[O-]` gave pPAFAH FP inh 0, PAFAH1B2 FP inh 0, PAFAH1B3 FP inh 6, CTSL1 counter -3, PAFAH2 inh 69*, PP5 inh -5 and PAFAH2 FP conf 67*.
`COCC(C)n1c(C)cc(C(=O)COC(=O)c2cc(=O)[nH]c3ccccc23)c1C` (configuration not stated) gave pPAFAH FP inh -2, PAFAH1B2 FP inh 0, PAFAH1B3 FP inh 3 and PAFAH2 inh -4.
O=C(N=Nc1c(O)[nH]c2ccc(F)cc12)c1ccc(NS(=O)(=O)c2cccs2)cc1 was read as pPAFAH FP inh 6, PAFAH1B2 FP inh -1, PAFAH1B3 FP inh 7, PAFAH2 inh -8 and PP5 inh 1.
Screening Cc1ccccc1NC(=O)Cc1nc(-c2c[nH]c(C(=O)N3CCCC3)c2)cs1 returned pPAFAH FP inh 23, PAFAH1B2 FP inh 3, PAFAH1B3 FP inh -1, PAFAH2 inh 40*, PP5 inh -1 and PAFAH2 FP conf 13.
For CC[N+]1(C)CCC(O)(c2ccc(OC)cc2)C(C(=O)c2ccc(OC)cc2)C1 (configuration not stated) the results were PAFAH1B2 FP inh 4, PAFAH1B3 FP inh 13 and PAFAH2 inh -5.
`CSCCC(NC(=O)c1ccco1)C(=O)N1CC(C)OC(C)C1` (configuration not stated) gave pPAFAH FP inh -1, PAFAH1B2 FP inh 4, PAFAH1B3 FP inh 4, PAFAH2 inh 10 and PP5 inh 2.
For COc1ccccc1/C=C/C(=O)OCC(=O)NC1CC1 the results were PAFAH1B2 FP inh 3, PAFAH1B3 FP inh 8, PAFAH2 inh 64* and PAFAH2 FP conf 64*.
CN(C(=O)c1ccccc1C(=O)OCC(=O)Nc1ccccc1)c1ccccc1 was read as pPAFAH FP inh 4, PAFAH1B2 FP inh 7, PAFAH1B3 FP inh 2, PAFAH2 inh 78*, PP5 inh 3 and PAFAH2 FP conf 77*.
`COc1ccc(/C=C/C(=O)OCC(=O)N2CCCCCC2)c(OC)c1` gave pPAFAH FP inh -1, PAFAH1B2 FP inh 1, PAFAH1B3 FP inh -11, PAFAH2 inh 44*, PP5 inh 2 and PAFAH2 FP conf 36*.
Screening COc1cc([N+](=O)[O-])ccc1-c1ccc(/C=C2\C(=O)ON=C2c2ccccc2)o1 returned PAFAH1B2 FP inh 8, PAFAH1B3 FP inh 6, PAFAH2 inh 30* and PAFAH2 FP conf 18.
`O=[N+]([O-])c1ccc(S(=O)(=O)Nc2ccc(-c3ccc(N4CCCC4)nn3)cc2)cc1` gave pPAFAH FP inh 12, PAFAH1B2 FP inh 4, PAFAH1B3 FP inh 7, CTSL1 counter 10, PAFAH2 inh -3 and PP5 inh 3.
Cc1ccc(OCCC(=O)OCC(=O)NCCc2ccccc2)cc1 was read as pPAFAH FP inh 24, PAFAH1B2 FP inh 11, PAFAH1B3 FP inh 3, CTSL1 counter -33, PAFAH2 inh 5 and PP5 inh -1.
For Cc1ccsc1C(=O)NC1CCCN(Cc2ccc(Cl)cc2)C1 (configuration not stated) the results were PAFAH1B2 FP inh 2, PAFAH1B3 FP inh 7 and PAFAH2 inh -3.
COc1ccc(S(=O)(=O)NCC2CC3C=CC2C3)cc1OC (configuration not stated) was read as pPAFAH FP inh 0, PAFAH1B2 FP inh 1, PAFAH1B3 FP inh -2, CTSL1 counter -2, PAFAH2 inh 4 and PP5 inh 2.
For COC(=O)C(C(C)=O)C1=C/C(=N\S(=O)(=O)c2ccc(C)cc2)c2ccccc2C1=O (configuration not stated) the results were pPAFAH FP inh 3, PAFAH1B2 FP inh 1, PAFAH1B3 FP inh 1, CTSL1 counter -1, PAFAH2 inh 4 and PP5 inh 5.
Screening Cc1cc(C)cc(NC(=O)CCC(=O)N2CCSc3ccccc32)c1 returned pPAFAH FP inh 12, PAFAH1B2 FP inh 6, PAFAH1B3 FP inh 1, CTSL1 counter 0, PAFAH2 inh 0 and PP5 inh 2.
`O=C(CSc1cccc[n+]1[O-])c1ccccc1Br` gave pPAFAH FP inh 0, PAFAH1B2 FP inh 3, PAFAH1B3 FP inh 2, CTSL1 counter -1, PAFAH2 inh 39*, PP5 inh 2 and PAFAH2 FP conf 39*.
`COc1cc(-c2cccs2)cc(=O)c2c(C)oc(C)c12` gave pPAFAH FP inh 22, PAFAH1B2 FP inh 4, PAFAH1B3 FP inh 7, CTSL1 counter -3, PAFAH2 inh 32*, PP5 inh 1 and PAFAH2 FP conf 6.
For COc1ccc(/C=C/C(=O)OCC(=O)Nc2ccc(Cl)cc2F)cc1S(=O)(=O)N1CCOCC1 the results were pPAFAH FP inh 2, PAFAH1B2 FP inh 3, PAFAH1B3 FP inh 4, CTSL1 counter -6, PAFAH2 inh 73*, PP5 inh 3 and PAFAH2 FP conf 48*.
Cc1ccc(C)n1-c1sccc1C(=O)O was read as PAFAH1B2 FP inh 2, PAFAH1B3 FP inh 9, PAFAH2 inh 46* and PAFAH2 FP conf 25.
`O=C(COC(=O)/C=C/c1ccc(Cl)cc1)NC1CCCC1` gave pPAFAH FP inh 2, PAFAH1B2 FP inh 6, PAFAH1B3 FP inh 6, PAFAH2 inh 64*, PP5 inh 3 and PAFAH2 FP conf 67*.

Source: PubChem BioAssay
